Holding throughout (experiment): pooled miR-30 sensor sort-seq; sequence = guide strand
Common to all, as to settings: shRNA

The target in assay [1] is COMMD10.
Assay [2] addresses COMMD1.
Assay [3] deals with COL4A3BP.
In assay [4] the target is COPS7A.
Assay [5] deals with CRTAM.
Assay [6] deals with CSGALNACT1.
The target of assay [7] is CSTF3.
Assay [8] deals with CT47A1.
Note: reference of the scale not given here.

With TTGCATTTATCAGTGACACTGC, the sensor-assay potency score (higher = more potent) in assay [1] worked out at 0.191.

With TTGCCATCAACTCTCCAGCTCA, the sensor-assay potency score (higher = more potent) in assay [2] is -1.2.

In the case of TCGACATTCATCAAAATCGTGA, the sensor-assay potency score (higher = more potent) in assay [3] is -0.678.

As for TTTGACCTCATCAAATTCCAAA, in assay [2], the sensor-assay potency score (higher = more potent) is -0.935.

As to TTCTACTAAGGTACACATCTTA, the sensor-assay potency score (higher = more potent) in assay [1] was found to be 0.49.

As for TAGGAGCAGAAATTGCTCCTGG, in assay [4], the sensor-assay potency score (higher = more potent) was -0.149.

For TAGCTGCTCACACTGACCCTGA, the sensor-assay potency score (higher = more potent) in assay [5] is -0.659.

TTAAACAATGAGTTTACTGTGA: in assay [6], the sensor-assay potency score (higher = more potent) is -0.267.

Take TATCTCGTGCCTGAACACCAGC: in assay [6], the sensor-assay potency score (higher = more potent) is -0.848.

Take TAGAGCATAGGTCTGTTCCGTA: the sensor-assay potency score (higher = more potent) in assay [7] amounted to 0.181.

Regarding TTTTCTATCCACTTCATCTTTC, the sensor-assay potency score (higher = more potent) in assay [7] is -0.135.

Take TTTGTCTATAGGTTGATTCTGT: the sensor-assay potency score (higher = more potent) in assay [7] is -0.133.

Consider TTGGTATCTTGCATCTTCGGAA, for which the sensor-assay potency score (higher = more potent) in assay [7] is -0.546.

With TTTAGTGACTTCCTCTGGGGCC, in assay [8], the sensor-assay potency score (higher = more potent) was -0.087.

As to TACTTGTTATAGTCTCTCCAGA, the sensor-assay potency score (higher = more potent) in assay [7] was -0.878.

In the case of TATAGAAGGAGCTACAACTGGG, the sensor-assay potency score (higher = more potent) in assay [7] came out at 0.225.

For the sequence TAGCTGCTAGCTTAGCACGGGA, the sensor-assay potency score (higher = more potent) in assay [7] was -0.406.

In the case of TTTGCTTAGAGCATAGGTCTGT, the sensor-assay potency score (higher = more potent) in assay [7] is 0.755.

As for TTCCATTCCAATTTTATCCAGT, the sensor-assay potency score (higher = more potent) in assay [7] was -0.0677.

On to TTTGTTTCCAAGAACCTTGTAA, for which the sensor-assay potency score (higher = more potent) in assay [7] turned out to be 0.432.

As for TTTAGCTAAATGAATATTGATA, the sensor-assay potency score (higher = more potent) in assay [7] is -0.643.

Turning to TTATTCTTTGATTTTCTGCATA, the sensor-assay potency score (higher = more potent) in assay [7] was -0.891.

Regarding TAATTCAGTTACTTCCACCTGG, in assay [6], the sensor-assay potency score (higher = more potent) is 0.629.

Take ATATTGATGAAGTCTGACCGAT: the sensor-assay potency score (higher = more potent) in assay [6] is -0.598.

Consider TTGATGTCCAGATCAAACCCAC, for which the sensor-assay potency score (higher = more potent) in assay [6] is -0.21.

Consider TTCTTCTTCAATAAAGTGCTTA, for which the sensor-assay potency score (higher = more potent) in assay [7] was -0.0244.

Regarding TTGAATGCTGTAAACCGTCTTT, in assay [7], the sensor-assay potency score (higher = more potent) is -0.262.

As to TCGGATTAACACAACCTCGTTG, the sensor-assay potency score (higher = more potent) in assay [7] was -0.511.

Take TTTCTTTGTAACTTGGTAGTTT: the sensor-assay potency score (higher = more potent) in assay [7] was -0.139.

Turning to TAAATCAATGTGCAAAACCTTC, the sensor-assay potency score (higher = more potent) in assay [7] is -1.01.

Values taken from the OligoGym collection.
